Test results from PubChem BioAssay AID1159580 (chemical genetic matrix, 2015).
Hit rate of the full screen: of about 5,500 compounds, about 2,000 (36%) were called active. Inconclusive results (about 18%) are left out. Cut-off read from the data, not from the text of the source: active = normalized growth mostly below about 0.91 (no sharp cut-off); inconclusive = no clear call, values can overlap the other calls; inactive = mostly above about 0.92. Some of the results follow.

Assay: chemical genetic growth profiling, strain panel (AID 1159580);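 note: tested at 20 µM; growth read once vehicle control cultures reached saturation at 30 °C; 1 = growth at the plate median or of vehicle wells; lower values mean less growth of the strain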
Conditions: S. cerevisiae deletion strains, growth OD
[1] = locus YAL021C, strain ccr4, hits give low values
[2] = locus YAL026C, strain drs2, hits give low values
[3] = locus YAL030W, strain snc1, hits give low values
[4] = locus YBL061C, strain skt5, hits give low values
[5] = locus YBR009C, strain hhf1, hits give low values
[6] = locus YBR023C, strain chs3, hits give low values
[7] = locus YBR171W, strain sec66, hits give low values
[8] = locus YBR231C, strain swc5, hits give low values
[9] = locus YBR279W, strain paf1, hits give low values
[10] = locus YCL011C, strain gbp2, hits give low values
[11] = locus YCL016C, strain dcc1, hits give low values
[12] = locus YCL061C, strain MRC1, hits give low values
[13] = locus YCL069W, strain vba3, hits give low values
[14] = locus YCR088W, strain abp1, hits give low values
[15] = locus YDL005C, strain med2, hits give low values
[16] = locus YDL040C, strain nat1, hits give low values
[17] = locus YDR001C, strain nth1, hits give low values
[18] = locus YDR069C, strain doa4, hits give low values
[19] = locus YDR137W, strain rgp1, hits give low values
[20] = locus YDR159W, strain sac3, hits give low values
[21] = locus YDR297W, strain sur2, hits give low values
[22] = locus YDR334W, strain swr1, hits give low values
[23] = locus YDR335W, strain msn5, hits give low values
[24] = locus YDR392W, strain spt3, hits give low values
[25] = locus YEL003W, strain gim4, hits give low values
[26] = locus YEL037C, strain rad23, hits give low values
[27] = locus YEL061C, strain CIN8 (second series), hits give low values
[28] = locus YER015W, strain faa2, hits give low values
[29] = locus YER016W, strain bim1, hits give low values
[30] = locus YER111C, strain swi4, hits give low values
[31] = locus YER155C, strain BEM2 (second series), hits give low values
[32] = locus YFR010W, strain ubp6, hits give low values
[33] = locus YGL167C, strain pmr1, hits give low values
[34] = locus YGL173C, strain kem1, hits give low values
[35] = locus YGL227W, strain vid30, hits give low values
[36] = locus YGL240W, strain doc1, hits give low values
[37] = locus YGL253W, strain hxk2, hits give low values
[38] = locus YHR013C, strain ard1, hits give low values
[39] = locus YHR027C, strain rpn1, hits give low values
[40] = locus YHR142W, strain chs7, hits give low values
[41] = locus YJL092W, strain hpr5, hits give low values
[42] = locus YJL095W, strain BCK1 (second series), hits give low values
[43] = locus YJL115W, strain asf1, hits give low values
[44] = locus YJL129C, strain trk1, hits give low values
[45] = locus YJL154C, strain vps35, hits give low values
[46] = locus YJL164C, strain tpk1, hits give low values
[47] = locus YJL166W, strain qcr8, hits give low values
[48] = locus YJL187C, strain SWE1, hits give low values
[49] = locus YKL160W, strain elf1, hits give low values
[50] = locus YKR026C, strain gcn3, hits give low values
[51] = locus YKR091W, strain srl3, hits give low values
[52] = locus YLL001W, strain dnm1, hits give low values
[53] = locus YLL026W, hits give low values
[54] = locus YLL041C, strain sdh2, hits give low values
[55] = locus YLR027C, strain aat2, hits give low values
[56] = locus YLR221C, strain rsa3, hits give low values
[57] = locus YLR258W, strain gsy2, hits give low values
[58] = locus YLR262C, strain YPT6 (second series), hits give low values
[59] = locus YLR320W, strain mms22, hits give low values
[60] = locus YLR342W, strain FKS1, hits give low values
[61] = locus YLR357W, strain rsc2, hits give low values
[62] = locus YLR370C, strain arc18, hits give low values
[63] = locus YLR384C, strain iki3, hits give low values
[64] = locus YML120C, strain ndi1, hits give low values
[65] = locus YMR058W, strain fet3, hits give low values
[66] = locus YMR125W, strain sto1, hits give low values
[67] = locus YMR129W, hits give low values
[68] = locus YMR205C, strain PFK2, hits give low values
[69] = locus YMR231W, strain pep5, hits give low values
[70] = locus YNL071W, strain lat1, hits give low values
[71] = locus YNL209W, strain ssb2, hits give low values
[72] = locus YNL248C, strain rpa49, hits give low values
[73] = locus YNL322C, strain KRE1 (second series), hits give low values
[74] = locus YNR049C, strain mso1, hits give low values
[75] = locus YOR001W, strain rrp6, hits give low values
[76] = locus YOR070C, strain gyp1, hits give low values
[77] = locus YOR080W, strain dia2, hits give low values
[78] = locus YOR083W, strain WHI5, hits give low values
[79] = locus YOR106W, strain vam3, hits give low values
[80] = locus YOR265W, strain rbl2, hits give low values
[81] = locus YOR270C, strain vph1, hits give low values
[82] = locus YOR290C, strain snf2, hits give low values
[83] = locus YPL051W, strain arl3, hits give low values
[84] = locus YPL078C, strain atp4, hits give low values
[85] = locus YPL106C, strain sse1, hits give low values
[86] = locus YPL240C, strain hsp82, hits give low values

Measured: normalized growth

CC(CCC(=O)O)[C@H]1CCC2C3CC[C@@H]4C[C@H](O)CC[C@]4(C)C3C=C[C@@]21C (some centres not stated)
inactive: [1] 0.968 | [3] 1.01 | [4] 1.01 | [5] 0.964 | [6] 0.95 | [7] 0.976 | [8] 1.02 | [9] 0.972 | [10] 0.994 | [11] 0.962 | [12] 0.989 | [13] 0.997 | [14] 1.02 | [15] 0.992 | [16] 1.01 | [17] 1.01 | [18] 1 | [20] 0.948 | [21] 1 | [22] 0.991 | [23] 0.969 | [25] 0.968 | [26] 0.995 | [27] 1.01 | [28] 1.01 | [29] 0.999 | [30] 1 | [31] 1.08 | [32] 0.987 | [33] 0.989 | [35] 1.03 | [36] 0.982 | [37] 0.955 | [38] 0.973 | [39] 0.996 | [41] 0.986 | [42] 1 | [43] 1.01 | [44] 0.879 | [45] 1.03 | [48] 0.972 | [50] 1.03 | [51] 1.01 | [52] 1 | [53] 1.01 | [54] 1 | [55] 0.944 | [57] 0.998 | [60] 0.968 | [61] 1.13 | [62] 0.955 | [63] 1.03 | [67] 1.02 | [68] 0.966 | [69] 0.963 | [71] 0.99 | [72] 0.904 | [73] 1.04 | [74] 1 | [77] 0.997 | [80] 1.01 | [81] 0.808 | [86] 0.997
active: [2] 0.907 | [19] 0.501 | locus YDR195W, strain ref2 1.2 [resistant] | [24] 0.485 | [34] 0.812 | [40] 0.839 | [46] 0.899 | [47] 0.894 | [49] 0.881 | [56] 0.898 | [58] 0.532 | [59] 0.742 | [64] 0.861 | [65] 0.869 | [66] 1.11 [resistant] | [70] 0.792 | [75] 0.86 | [76] 0.9 | [78] 0.85 | [79] 0.842 | [82] 0.83 | [83] 0.817 | [84] 0.834 | [85] 1.22 [resistant]

CC(CCC(=O)O)[C@H]1CCC2C3C(=O)C[C@@H]4CC(=O)CC[C@]4(C)C3CC(=O)[C@@]21C (some centres not stated)
inactive: [1] 0.995 | [2] 1 | [3] 0.994 | [4] 0.994 | [5] 0.995 | [6] 0.993 | [7] 0.982 | [8] 0.994 | [9] 0.982 | [10] 0.987 | [11] 0.984 | [12] 0.987 | [13] 0.995 | [14] 0.994 | [15] 0.986 | [16] 0.991 | [17] 0.993 | [18] 1 | [19] 1.01 | [20] 1.01 | locus YDR195W, strain ref2 0.999 | [21] 0.996 | [22] 0.993 | [23] 0.997 | [24] 0.932 | [25] 1.01 | [26] 0.99 | [27] 0.99 | [28] 1.01 | [29] 0.999 | [30] 0.998 | [31] 0.999 | [32] 0.992 | [33] 0.992 | [34] 0.989 | [35] 0.985 | [36] 1.01 | [37] 0.991 | [38] 0.99 | [39] 0.995 | locus YHR030C, strain SLT2, hits give low values 1.02 | locus YHR079C, strain IRE1, hits give low values 1.02 | [40] 0.952 | [41] 0.993 | [42] 0.991 | locus YJL095W, strain BCK1, hits give low values 1.01 | [43] 0.991 | [44] 1.01 | [45] 0.993 | [46] 0.99 | [47] 0.989 | [48] 0.99 | locus YJR066W, strain TOR1, hits give low values 0.975 | [49] 0.977 | [50] 0.993 | [51] 0.99 | [52] 0.975 | [53] 0.998 | [54] 0.993 | [55] 0.991 | locus YLR113W, strain HOG1, hits give low values 1.05 | [56] 0.964 | [57] 0.992 | [58] 1 | [59] 0.971 | [60] 0.99 | [61] 0.986 | [62] 0.993 | [63] 0.978 | [64] 0.989 | [65] 0.999 | [66] 0.982 | [67] 0.99 | [68] 0.989 | [69] 0.999 | [70] 0.997 | locus YNL183C, strain NPR1, hits give low values 0.997 | [71] 0.997 | [72] 0.982 | [73] 0.992 | [74] 0.992 | [75] 1.02 | [76] 0.996 | [77] 0.994 | [78] 0.969 | [79] 0.974 | locus YOR231W, strain MKK1, hits give low values 1.07 | [80] 0.998 | [81] 0.957 | [82] 0.993 | [83] 1.01 | [84] 0.98 | [85] 0.975 | [86] 1 | locus YPL256C, strain CLN2, hits give low values 1.02
